A selection: hits, their analogues and other compounds. The true share with any hit is near 5.2%.
Tau fluor counter: Counterscreen qHTS for Inhibitors of Tau Fibril Formation, Fluorescence Polarization | Potency, µM (highest dose often 57.7 µM), for the others: at the top dose activity change, negative = decrease | 280,000 tested, 0.93% active | tau K18 P301L Alexa594 fluorescence, heparin fibrillization; also: potency is read from the fitted curve at half-maximal effect; nearly all actives have a fitted effect of over 55% in size
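Human K18 P301L tau (15 uM unlabeled plus 0.24 uM Alexa 594-labeled, final) in 100 mM sodium acetate pH 7 was mixed with compound and 20 uM heparin and incubated 6 hr at 37 C.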
Sfp inh: qHTS Assay for Inhibitors of Bacillus subtilis Sfp phosphopantetheinyl transferase (PPTase). Biochemical Sfp PPTase activity, qHTS. 310,000 tested, 3.5% active. 4'-phosphopantetheinyl transferase ffp (Bacillus subtilis), Q9F4F7. Potency, µM, inactives show largest response in the series, negative = inhibition, usual class: inhibitors. AID 1490, 2009;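 also: the enzyme is Sfp with the accession as filed and its product quenches rhodamine fluorescence; potency is read from the fitted curve at half-maximal effect; 0% = enzyme reaction without inhibitor and -100% = no enzyme wells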
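Sfp 15 nM + cpd, 15 min RT; start w/ rhodamine-CoA 5 uM, BHQ-2-YbbR 12.5 uM (final); 50 mM Hepes pH 7.6, 10 mM MgCl2, 0.01% NP-40, 0.01% BSA; read 525/598 nm at 0 and 30 min.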
Coupling enz: qHTS Assay for Inhibitors of Fructose-1,6-bisphosphate Aldolase from Giardia Lamblia: Coupling assay counterscreen. coupling enzyme system counterscreen, AmpLite Red fluorescence. activity change, negative = inhibition, % at 58.2 µM, hits read low. 290,000 tested, 0.67% active. AID 2472, 2010; in the data active = activity change below about -30%
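First, compound is pin-transferred into glyceraldehyde-3-phosphate coupling-enzyme reagent at 57.5 uM final and held 10 min at RT. Next, substrate, coupling system and AmpLite Red are added. After 20 min RT, fluorescence (525/598 nm) is read.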
Tau fibril FP: qHTS for Inhibitors of Tau Fibril Formation, Fluorescence Polarization | K18 P301L tau heparin fibrillization, Alexa594 FP, 6 h | 280,000 tested, 0.39% active | AID 1468, 2008 | Potency, µM (titrated, usually from 57.7 µM), without a hit: at the top dose activity, negative = inhibition, most hits filed as inhibitors; also: potency is read from the fitted curve at half-maximal effect; nearly all actives have a fitted effect of over 55% in size
Target sequence (P10636 561-689 P618L limits assumed): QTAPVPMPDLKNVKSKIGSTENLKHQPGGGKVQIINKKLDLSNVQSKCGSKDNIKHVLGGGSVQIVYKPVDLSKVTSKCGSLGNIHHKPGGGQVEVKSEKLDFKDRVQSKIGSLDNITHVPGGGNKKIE
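Heparin (20 uM) drove fibril formation of recombinant tau K18 P301L, 15 uM unlabeled with 0.24 uM Alexa 594 label, for 6 hr at 37 C in 100 mM sodium acetate pH 7. Fluorescence polarization (555/632 nm) read 1 hr after 30 uM ThT.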
Tau fibril ThT: qHTS for Inhibitors of Tau Fibril Formation, Thioflavin T Binding; recombinant tau K18 P301L (four-repeat tau fragment), heparin-induced fibrillization, ThT fluorescence; Potency, µM (series often up to 57.4 µM), for inactives: at the highest dose activity, negative = inhibition, usual class: inhibitors; 270,000 tested, 2.1% active; AID 1460, 2008; also: potency is read from the fitted curve at half-maximal effect; nearly all actives have a fitted effect of over 55% in size
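Recombinant human tau K18 fragment […] carrying P301L, 15 uM unlabeled plus 0.24 uM Alexa 594-labeled, was fibrillized with 20 uM heparin in 100 mM sodium acetate pH 7 for 6 hr at 37 C; 30 uM ThT fluorescence read after 1 hr.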
An asterisk follows results filed as active; ? = inconclusive; · = not tested or not shown; [ ] = dose if it differs, or a comment. Unless noted, calls follow the shape of the dose curve; as a rule, active = well fitted curve in the direction sought with a large enough effect; inconclusive = small, poorly fitted or top-dose-only effect, or another doubt; inactive = no such curve, though single readings can be large; an effect the other way counts as inactive or inconclusive. Unless noted, % is scaled to controls: 0 for no effect and ±100 for the full control effect.

SMILES	Tau fluor counter	Sfp inh	Coupling enz	Tau fibril FP	Tau fibril ThT
Cc1ccc(/C=N/Nc2nncc(-c3ccccc3)n2)o1	-14.4%	-8.9%	2.4	-2.6%	?
COc1ccc(-c2onc3ccc(Br)cc23)cc1	-14.4%	70.8µM*	-2.6	-17.1%	-13.9%
O=C1OC(c2ccc(Cl)cc2)=N/C1=C\C=C\c1ccco1	-13.2%	44.7µM*	0.8	-15.2%	?
CC(=O)c1cccc(NC(=O)c2sc(-n3nc(C)c(Cc4ccc5c(c4)OCO5)c3C)nc2C)c1	-20.6%	·	·	-12.0%	0.2%
CCOC(=O)c1c(NC(=O)C2=C(C)NC(=S)NC2c2ccc(C)cc2)sc(C)c1C (stereo not drawn)	-5.9%	20µM*	3.8	-7.7%	-1.1%
COc1ccc2nc(NC(=O)c3nc(S(=O)(=O)Cc4ccccc4F)ncc3Cl)sc2c1	?	·	·	2.4%	7.08µM*
Cn1nc(-c2ccc(Cl)cc2)cc1NC(=O)Nc1ccccc1	?	0.2%	-1.5	?	13.6%
Cc1ccc(C(=O)CCS(=O)(=O)c2ccc(Br)cc2)cc1	·	2.5%	-0.6	·	·
CSc1nc(N(C)NC(=O)c2ccc(Cl)cc2)c2ccccc2n1	-29.1%	50.1µM*	-4.6	-5.3%	-3.5%
C(=N\Nc1nc2ccccc2[nH]1)/c1cccs1	?	-18.6%	-9.1	17.8µM*	5.01µM*
Cc1ccc(-n2c(Cn3c(C)nc4ccccc43)n[nH]c2=S)cc1	-1.2%	-21.1%	0.8	9.4%	-0.3%
COc1ccc(S(=O)(=O)CCC(=O)Nc2cc(C)ccc2OC)cc1	-4.7%	50.1µM*	-5.0	-2.5%	2.8%
CC(C)c1cc2c(c(O)c1O)[C@@]13CCCC(C)(C)C1CC2OC3=O (stereo partly drawn)	·	3.98µM*	-30.3*	·	·
CCNC(=O)[C@H](C)/C=C/C(NC(=O)OCc1ccccc1)c1ccc(C(=O)OC)cc1 (stereo partly drawn)	-23.7%	12.0%	6.2	3.8%	?
Cc1ccc(-n2ncc3c(NC4CCCCC4)ncnc32)cc1	-10.7%	·	·	-9.9%	-3.7%
COc1ccc(Oc2ncc3nc(-c4ccccc4)c(=O)n(CCC#N)c3n2)cc1	·	0.6%	-0.8	·	·
C=CCN1C(c2ccc(Br)cc2)=CS/C1=C(/C#N)c1nnc(N2CCOCC2)n1-c1ccccc1	-20.6%	79.4µM*	0.6	-10.2%	?
CCOc1cc(C(c2c(C)[nH][nH]c2=O)c2c(C)[nH][nH]c2=O)cc([N+](=O)[O-])c1O	·	-4.0%	-7.9	·	·
CNC(=O)C(Sc1nc(C)nc2c1oc1ccccc12)C(C)=O (stereo not drawn)	-7.8%	50.1µM*	7.2	1.7%	-0.6%
O=c1c2ncn([C@@H]3O[C@@H]4COP(=O)(O)O[C@H]4[C@H]3O)c2nc2[nH]c(-c3ccccc3)cn12	·	22.3%	-1.1	·	·
Cc1cccc(NC(=S)N2CCOCC2)c1C	-7.7%	70.8µM*	2.5	2.5%	-7.1%
CCOc1ccc(C2C(C#N)=C(N)SC(N)=C2C#N)cc1OC	-24.8%	50.1µM*	-38.9*	-2.9%	?
C[C@@H]1O[C@H](O[C@@H]2C(O)[C@H](O)[C@@H](CO)O[C@H]2Oc2cc(O)c3c(=O)cc(-c4ccc(O)cc4)oc3c2)[C@H](O)[C@H](O)[C@H]1O (stereo partly drawn)	·	4.3%	3.2	·	·
Cc1ccc(C2Nc3ccccc3-c3nc4ccccc4n32)o1 (stereo not drawn)	31.6µM*[quencher]	-2.6%	-1.1	?	?
Cc1cccc(NC(=O)c2nc[nH]c2C(=O)N[C@@H](Cc2ccccc2)C(=O)OC(C)(C)C)c1	?	19.7%	-4.4	8.91µM*	?
SMILES	Tau fluor counter	Sfp inh	Coupling enz	Tau fibril FP	Tau fibril ThT
COc1ccc(Cl)cc1NC(=S)N1CCCCCC1	·	8.4%	0.7	·	·
COc1cccc(-c2nc(SCC(=O)NCC3CCCO3)c(-c3ccc(Cl)cc3)[nH]2)c1 (stereo not drawn)	12.6µM*[quencher]	·	·	9.1%	?
O=C(Cn1c(=O)n(Cc2ccco2)c(=O)c2sc3ccccc3c21)Nc1ccc(F)cc1F	-9.0%	·	·	?	7.3%
Oc1ccc2ccccc2c1C=Nc1ccc(Cl)cn1	0.7%	-11.7%	-45.6*	6.3%	-1.3%
Cc1cc(C)n(/N=C\c2c(O)ccc3ccccc23)c(=O)c1C(N)=O	-11.0%	-28.0%	-32.4*	-12.4%	-17.5%
CCOc1ccc(C2C(C#N)=C(N)SC(N)=C2C#N)cc1OCC	?	?	-22.2	-1.3%	?
CC(=O)N(c1ccc2oc(=O)sc2c1)S(=O)(=O)c1ccccc1	-15.9%	8.91µM*	3.0	-10.5%	?
CCOC(=O)C1=C(C)NC(C)=C(C(=O)OCC)C1c1ccc(OC)cc1	-25.3%	5.1%	1.1	7.3%	-8.3%
O=C1NC(=S)N/C1=C\C=C\c1ccccc1	0.8%	13.5%	-2.7	-3.6%	·
CCCn1nnc(NC(=S)NC(=O)C(C)(C)C)n1	1.7%	50.1µM*	-4.4	-8.1%	-7.7%
COc1ccc(C(O)C2=CCCC2=O)cc1 (stereo not drawn)	0.3%	-15.6%	1.7	10.1%	3.4%
O=C(NCc1ccc(F)cc1)C1CCCN(c2ncnc3onc(-c4ccc(F)cc4)c23)C1 (stereo not drawn)	-14.7%	·	·	-14.3%	5.9%
COc1cc(-c2nnc(SCC(=O)Nc3cccc(C#N)c3)o2)cc(OC)c1OC	?	·	·	7.0%	?
CCC(=O)NNC(=S)NC(=O)c1ccc(C)cc1	3.9%	56.2µM*	-1.1	-2.0%	-9.8%
CC(C)[C@H](NC(=O)[C@@H](Cc1c[nH]c2ccccc12)NC(=O)[C@H](Cc1ccc(O)cc1)NC(=O)[C@@H](N)CC(=O)O)C(=O)N[C@H](Cc1c[nH]c2ccccc12)C(=O)N[C@H](Cc1c[nH]c2ccccc12)C(=O)N[C@@H](CCCCN)C(N)=O	·	-14.0%	4.8	·	·
CS(=O)(=O)c1ccc2nc(NC(=O)c3ccco3)sc2c1	-4.6%	2.4%	4.0	1.6%	0.7%
Cc1ccc(NC(=O)CNC(=O)N2CC(=O)Nc3ccccc32)cc1F	·	16.6%	-0.8	·	·
COc1cccc(CNC(=O)c2ccc3nc(-c4ccc(F)cc4)c(-c4ccc(F)cc4)nc3c2)c1	-10.4%	·	·	-13.5%	7.0%
COc1cc(-c2nc(-c3cccc(Cl)c3)c(-c3ccccc3)[nH]2)cc(OC)c1OC	?	·	·	?	-3.7%
